From ChEMBL document CHEMBL3988442, “University of Dundee, Small-Polar-MMV Screening Library” (2021)
Screen size: about 48,000 compounds; about 13,000 (27%) showed an effect of 50% or more. The list shows a part of the results.

Test system: Wolbachia pipientis
Assay: Anti-Wolbachia Cell-Based Screen
Format: functional
Parameters: scale not given: in the data most compounds retested in dose-response had high values
Conditions: 5 µM

Compound	Percent Effect [%]
CCc1ccccc1OC1CN(C(=O)CN(C)Cc2cccnc2)C1	-4.322
Cc1ccccc1CC(=O)N1CCc2c(ncnc2N2CCOCC2)C1	2.572
O=C(c1nnn(-c2ccc(F)cc2)n1)N1CCC(O)CC1	1.522
CCn1c(C)nnc1SCCNC(=O)c1cnc(C(C)(C)C)nc1O	-1.576
CCCSc1ncc(-c2nccn2CCC(N)=O)cn1	-44.89
CC1(C)CN(C(=O)NCCc2ccn(-c3ccccc3)n2)CCO1	-7.348
CN1CCCN(C(=O)c2nc3sccn3c2-c2ncc[nH]2)CC1	108
COCCn1cc(C(=O)N2CCCC2c2cnn(C)c2)ccc1=O (stereo not drawn)	-26.74
CCC1(O)CCCN(c2nc(C(C)(C)C)nc3c2cnn3C)C1 (stereo not drawn)	-1.49
O=C(CCS(=O)(=O)C1CCCC1)NCCc1cccnc1	3.812
Cc1oc(CNC(=O)Cc2ccccc2Cl)cc1C(=O)O	-14.11
COCC1CN(C(=O)Cc2ccccn2)Cc2c1cnn2CC1CC1.O=C(O)C(F)(F)F.O=C(O)C(F)(F)F (stereo not drawn)	-11.65
CO[C@H]1C[C@@H](O)C12CCN(C(=O)CCSCc1ccc(F)cc1)CC2	11.02
Cc1cc(CN(C)C(=O)NC2CCCN(c3ncccn3)C2)no1 (stereo not drawn)	-2.323
COc1nn(C)c2c1CCCN(S(=O)(=O)c1cccc(F)c1)C2	-2.811
CCC(=O)Nc1cccc(OCC(=O)N(C)Cc2ccon2)c1	-42.8
Cc1ccc(C(=O)N2CC(C)(C)[C@@](C)(O)C2)cc1N1CCNC1=O	-5.477
CC(C)c1cc(NC(=O)CN2CCc3ccccc3C2)on1	0.7279
O=C1NCCN1C1CCN(Cc2nc(-c3ccccc3)no2)CC1	96.78
CO[C@H]1COCCN(C(=O)c2cc(C)oc2C(F)(F)F)C1	-0.5452
Cc1nc(N(Cc2ccncc2)CC2CCCO2)c2ccsc2n1 (stereo not drawn)	2.161
Cc1cc(-c2nn(C)c(Cl)c2CN2CCN(C)C(C(=O)O)C2)no1 (stereo not drawn)	-9.468
Cc1ccccc1N1CCN(c2ccncn2)C(C)C1 (stereo not drawn)	0.9098
CN(C)C(=O)CN1CCc2ncnc(NC3CCC3)c2CC1.O=C(O)C(F)(F)F	114.3

Compound	Percent Effect [%]
NC(=O)NCC(=O)N1C[C@H]2CC[C@@H]1CN(C1Cc3ccccc3C1)C2	-1.297
COc1ccc(NC(=O)c2cccc(CN3CCCC3C)c2)cc1OC (stereo not drawn)	8.38
CCOC(C)c1noc(CN2CCCN(c3ccccn3)CC2)n1 (stereo not drawn)	3.417
Cc1cc(CN2CCN(C(=O)C(C)C)[C@@H]3CS(=O)(=O)C[C@@H]32)ccc1F	-3.716
CC(=O)N1CCC(c2nc3ccc(C)cn3n2)CC1	109.2
CCc1ncnc2c1CCN(Cc1ccccn1)CC2.O=C(O)C(F)(F)F.O=C(O)C(F)(F)F	16.56
CNc1cc(C)nc(C2CN(Cc3ccc(C)nc3)CCO2)c1 (stereo not drawn)	-3.28
CN(C)CCn1ccnc1C1CCN(C(=O)CCc2ccncc2)CC1	-7.346
COCCOc1ccc(NC(=O)N(CC2CCOC2)C2CC2)cn1 (stereo not drawn)	-6.429
NC(=O)NC(=O)CCN1C(=O)CC(Cc2ccc(F)cc2)C1=O (stereo not drawn)	2.732
O[C@@H]1CCN(c2ccc3c(Cl)ccnc3c2F)C1	-13.88
Cc1ccc(C(=O)N2CCC3(CC2)COC(COc2ccccn2)C3)o1.O=C(O)C(F)(F)F (stereo not drawn)	2.842
O=C1NCC(c2ccc(Cl)cc2)Cc2[nH]c(CCN3CCOCC3)nc21 (stereo not drawn)	104.7
O=C(NCCn1ccnc1)C1(c2ccc3c(c2)OCCO3)CCCC1	33.12
CN(CC(=O)NC(c1ccc(F)cc1)C(F)(F)F)S(C)(=O)=O (stereo not drawn)	-15.92
Cc1noc(C)c1CN1C[C@@H]2CC[C@H](C1)N(Cc1cc(F)cc(F)c1)C2	3.369
CC(C)c1cc(C(=O)N2CCCN(CCCc3ccccc3)CC2)[nH]n1	0.07047
Cc1cnn(CC(C)NCc2c(C)nn(Cc3ccccc3)c2C)c1 (stereo not drawn)	-7.761
CC(C)(C)N1CC(C(=O)N2CCN(CCc3ccccc3)CC2)CC1=O (stereo not drawn)	4.322
Cc1ccc(CN(C)C(=O)NCC(C)(C)CCS(C)(=O)=O)s1	-3.781
CC(C)C1CN(Cc2c[nH]cn2)CCCN1CC1CC1 (stereo not drawn)	17.94
Cc1cn([C@@H]2CC3(CCNCC3)OC[C@@]2(C)O)c(=O)[nH]c1=O	120.3
CCN1CCC(c2nc3ccc(NC(C)C)cn3n2)CC1.O=C(O)C(F)(F)F	-4.484
Cc1nccc(NCc2cc3n(n2)CCCN(C(=O)C2CCC2)C3)n1	100.1

Compound	Percent Effect [%]
Cc1ncccc1C(=O)N1CCC2(CCc3ccccc3C(=O)N2)C1 (stereo not drawn)	98.8
CN(C)C(=O)NCc1ncn2c1CN(S(C)(=O)=O)CCC2	2.726
Cc1cnc(C(=O)N2CCCCC2c2ccc(CN(C)C)cc2)cn1 (stereo not drawn)	6.216
CS(=O)(=O)c1nccn1CCOc1ccc(F)cc1Cl	1.333
CS(=O)(=O)N1C[C@@H]2CC[C@H](C1)N(Cc1ccsc1)C2	-3.691
Cn1c(CNc2c(F)cccc2-n2cccn2)cc(=O)n(C)c1=O	-1.066
COC(=O)c1ccc(N2CCC(C(O)c3ccccc3)CC2)nn1 (stereo not drawn)	-10.77
Cc1[nH]c2ccccc2c1-c1ccnc(N[C@@H](CO)C(C)C)n1	99.82
CC(c1cccc(F)c1)N1CCN(Cc2nccn2C)CC1 (stereo not drawn)	119.5
O=C(NC(c1ccc(Cl)cc1)C(F)(F)F)c1nc(=O)[nH][nH]1 (stereo not drawn)	-8.616
N#Cc1ncn(CCC(=O)Nc2ccc(Cl)cc2F)n1	11.11
Oc1nc(N2CCOCC2)nc2c1CCN(Cc1cccc(F)c1)CC2	117
CCCn1cnnc1CNC1CSCCSC1	10.77
CCc1ncc2c(n1)CN(C(C(N)=O)c1ccccc1)CC2 (stereo not drawn)	-0.2058
Cc1ccc2[nH]nc(C(=O)NCC3CCN(Cc4c[nH]cn4)C3)c2c1 (stereo not drawn)	-10.2
CN(C)c1ccc(NC(=O)NCc2cccnc2N(C)C)cn1	100.5
Cc1cc(C)cc(OCCN(C)Cc2cscn2)c1	-4.131
Cc1cn(CCn2ccnc2-c2sccc2C)nn1	-12.56
Cn1cnc2c1C(COCC1CC1)CN(c1ncccn1)C2.O=C(O)C(F)(F)F.O=C(O)C(F)(F)F (stereo not drawn)	100.9
C[C@@H]1CC[C@@H](C)N1C(=O)c1cc(COc2ccccc2)[nH]n1	96.55
CC(CCc1ccccc1F)C(=O)NS(=O)(=O)CC1CC1 (stereo not drawn)	-8.345
NC(=O)CSCCC(=O)NCC1CC1	101.8
CC(=O)N1CCC(C)(c2cc(C(=O)NCC(C)(C)C)nc(C)n2)CC1	109.7
Cc1cccc(COc2ccc(C(C)N)cc2)c1.Cl (stereo not drawn)	108.7

Compound	Percent Effect [%]
CC(C)CN1C(=O)C2(CCCC2)NC12CCSCC2	-2.921
CC1CCCCN1c1nc2c(c(=O)[nH]1)CCN(Cc1ccc(O)cc1)C2 (stereo not drawn)	108.9
CC(C)n1c(C(=O)N2CCCC2)nc2c1CCN(C)C2.O=C(O)C(F)(F)F	-17.76
Cc1cc(CN(C)C(=O)NC(C)c2nncn2C)no1 (stereo not drawn)	1.763
COc1cc2c(nn1)CCN(Cc1noc(CC(C)C)n1)C2	-12.11
Cn1cccc1-c1cc(C(=O)NCCc2nnc(N)s2)[nH]n1	-4.601
CC(=O)c1cccc(OCCCC(=O)N(C)CCC(F)(F)F)c1	2.017
c1cc(C2CCCN2CC2CCCCC2)n[nH]1 (stereo not drawn)	159.6
O=C(CN1CCC(c2ccnn2CCO)CC1)NCc1cccs1	-0.7289
CSCc1cccc(S(=O)(=O)N2CCC(C)CC2)c1	-3.451
CC1CCN(c2ccnc3ccc(Br)cc23)CC1	-3.339
COc1ccc(C(=O)N2CCCCC2Cn2cccn2)c(F)c1 (stereo not drawn)	4.231
O=C(NCCn1cccc1)c1c(O)cc(F)cc1F	114.7
O=C(N[C@@H]1CCN(C(=O)C2CCOCC2)C[C@H]1O)c1ccccn1	2.955
O=S(=O)(NCC1(O)CCOCC1)c1ccccc1Br	8.924
O=C(N[C@@H]1CN(c2ncccn2)C[C@@H]2CCCO[C@@H]21)c1cnccn1.O=C(O)C(F)(F)F	-32.47
O=C(NCCNc1cc(-n2cccc2)ncn1)c1cccs1	19.24
Cc1cccc2nc(CSCc3nnnn3C(C)C)cn12	-17.34
CCn1cnnc1C1CCN(C(=O)c2cc(OC)ccc2OC)CC1	101
CCc1cc(O)nc(C2CCCN(Cc3ccncc3)C2)n1 (stereo not drawn)	119.5
CN(C)C(=O)C1CCC2(CCN(C(=O)Nc3cccc(F)c3)CC2)O1 (stereo not drawn)	98.46
